Bioassay records from PubChem.
An excerpt weighted towards active compounds, which were near 10% of everything screened.
Luciferase inh: Firefly luciferase inhibition profiling of diverse chemical library using quantitative high-throughput screening. purified P. pyralis luciferase, luminescence, biochemical. Potency, µM (series often up to 115 µM), actives largely listed as inhibitors. 2.5% of 76,000 active. AID 1347043, 2019; also: nearly all actives have a fitted effect of over 65% in size
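FLuc 10nM, D-luciferin 10uM, ATP 10uM, Mg acetate 10mM, Tris acetate pH 7.5, Tween/BSA; cpd qHTS; enzyme added last; CCD luminescence.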
NIH3T3 tox: Cytotoxic Profiling in NIH 3T3 Cell Line of Diverse Libraries Using Quantitative High-Throughput Screening; NIH 3T3 viability, CellTiter-Glo ATP luminescence, 48-72 h; Potency, µM (titrated, usually from 96.7 µM), for inactives: top-dose activity change, negative = cytotoxicity, most hits filed as inhibitors; 4.3% of 94,000 active; AID 1345082, 2018; also: nearly all actives have a fitted effect of over 55% in size
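ATP-dependent luminescence (CellTiter-Glo) served as the viability signal for NIH 3T3 cells treated with compound for 48 or 72 hr at 37 °C.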
GPT2 inh: Primary qHTS assay for inhibitors of Glutamate pyruvate transaminase 2 (GPT2); 0.25% of 100,000 active; Potency, µM (titrated, usually from 57.7 µM), inactives show top-dose activity change, negative = inhibition, most hits filed as inhibitors; Recombinant GPT2, coupled pyruvate oxidase/HRP Amplex Red fluorescence; AID 1671188, 2021; also: nearly all actives have a fitted effect of over 60% in size
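GPT2 10ng/uL, a-KG 250uM, L-Ala 2mM, HEPES pH7.5 + 0.0001% Tween; 30 min RT. Then Amplex mix (PO/HRP/ThPP), 30 min RT dark, fluorescence. AOA 50uM used as positive control.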
HEK293 tox: Cytotoxic Profiling in HEK 293 Cell Line of Diverse Libraries Using Quantitative High-Throughput Screening; Potency, µM (titrated, usually from 115 µM), for the others: top-dose activity change, negative = cytotoxicity, usual class: inhibitors; AID 1345083, 2018; HEK 293 viability, ATP luminescence (CellTiter-Glo), 48-72 h; 6.6% of 94,000 active; also: nearly all actives have a fitted effect of over 60% in size
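CellTiter-Glo luminescence (cellular ATP) was read after 48 or 72 hr of compound exposure at 37 degree Celsius. Cells were HEK 293 plated at 250 cells/well.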
NPR1 antag: Natriuretic polypeptide receptor (hNpr1) antagonism - Primary qHTS; Atrial natriuretic peptide receptor 1 (Homo sapiens), P16066; HEK293 hNpr1 GloSensor cGMP, ANP-stimulated luminescence; Potency, µM (titrated, usually from 46.3 µM), for the others: at the highest dose activity change, negative = inhibition, actives largely listed as inhibitors; 1.6% of 76,000 active; AID 1347048, 2019; calls by dose curve; also: nearly all actives have a fitted effect of over 60% in size
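Compound pre-incubated 30 min at room temperature on GloSensor-loaded HEK293 cells stably carrying hNpr1 and the pGS-40F cGMP biosensor. Stimulation uses hNppA at 0.1 nM final; luminescence is taken at baseline and 20 min post-agonist.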
* marks the source's active call; other numbers are inactive results; i = inactive; ? = inconclusive; . = no result shown; [ ] = another dose, or the depositor's remark. Unless noted, calls follow the shape of the dose curve; as a rule, active = well fitted curve in the direction sought with a large enough effect; inconclusive = small, poorly fitted or top-dose-only effect, or another doubt; inactive = no such curve, though single readings can be large; an effect the other way counts as inactive or inconclusive. % is scaled to controls: 0 for no effect and ±100 for the full control effect; potency is read from the fitted curve at half-maximal effect.

SMILES	Luciferase inh	NIH3T3 tox	GPT2 inh	HEK293 tox	NPR1 antag
Cn1ncc2c(C(=O)NCc3cccs3)cc(-c3ccc(Cl)cc3Cl)nc21	.	?	i	39.8µM*	.
COc1cccc(-c2ncc3c(n2)OCCN(c2cccc(C(F)(F)F)c2)C3=O)c1	2µM*	?	-10.7%[88.5 µM]	?	-23.8%[70.6 µM]
OC[C@@H]1CNC[C@H]1C1CCN(Cc2ccncc2F)CC1	i	-0.2%	i	i	0.7%
COc1ccc(CN2CCOC[C@H]2c2ncc(-c3ccc(OC)cc3)[nH]2)cc1	i	?	?	89.1µM*	-5.5%[70.6 µM]
Cc1noc2c(NCCN(C)C)cc(-c3ccc(Cl)cc3)nc12	i	25.1µM*	i	44.7µM*	2.3%[70.6 µM]
O=C(NC1CCCC1)N1c2ccccc2CC1c1nc(C2CC2)no1 (stereo unspecified)	20µM*	?	i	?	?
O=S(=O)(c1ccc(F)cc1)N1CCC(Oc2ccc(-c3noc(C4CC4)n3)cc2)C1 (stereo unspecified)	i	?	-0.4%	28.2µM*	?
Cc1nc(-c2ccc(F)cc2)n(CC(=O)Nc2ccccc2)c(=O)c1CCO	i	-18.6%	-3.3%	44.7µM*	0.8%
CC(C)CNc1ccc2c(n1)C(C)(C(=O)NCCc1cnc[nH]1)CN(Cc1ccccc1)C2 (stereo unspecified)	i	31.6µM*	-8.8%	?	2.8%
COc1ccc(C(=O)N2CCC[C@@H]2C(=O)N2CCCC(c3nc4ccncc4[nH]3)C2)cc1 (stereo partly specified)	.	-4.1%	i	i	.
O=C(NC1CCN(c2cc(-c3cccs3)[nH]n2)CC1)c1cccc(Cl)c1	i	?	-1.3%	44.7µM*	0.0%
Cc1cc(Cl)ccc1NC(=O)c1cnc(-c2ccccc2)nc1-c1ccncc1	i	20µM*	i	44.7µM*	?
CCOc1cc(=O)n2c(c1C(=O)Nc1ccc3c(c1)OCCO3)CCCCC2	39.8µM*	-3.1%	3.8%	-24.1%	-19.2%
O=[S+]1([O-])CCN(Cc2ccc(-c3cnc4c(OCc5ccccc5)nccn34)cc2)CC1	?	22.4µM*	?	35.5µM*	11.2µM*
O=C(Nc1ccc(F)cc1)c1cccn2nccc12	?	-15.4%[138 µM]	0.7%[88.5 µM]	i	-20.7%[70.6 µM]
COc1cccc(CN2CC(O)CN(C(=O)OCC(C)C)CC2=O)c1OC (stereo unspecified)	.	?	.	-11.2%	.
COc1ccc(-c2ccc(C(=O)NC3CCCCC3)c(Cl)c2)nn1	.	-29.9%	.	?	.
NC(=O)c1cccc(CN2CCC3(C2)CN(C(=O)C2CCCC2)c2ccccc2CO3)c1 (stereo unspecified)	.	-22.3%	-4.4%	?	.
CC(=O)OC1[C@H]2[C@@H](C[C@@H](C)[C@@H]3C=CC(=O)[C@@]13C)OC(=O)[C@@H]2C (stereo partly specified)	.	.	0.3%	.	.
O=C(c1cccnc1)N1CCN(c2ccc3nnc(C4CC4)n3n2)CC1	.	-26.5%	.	2.1%	.
CCc1nc2c(c(-c3ccc(O)cc3)n1)CN(Cc1cccn1C)CC2	.	?	i	?	.
COc1ccccc1-n1c(=O)c(C(=O)N2CCN(C(C)=O)CC2)nc2cccnc21	.	-5.4%	i	i	.
Cc1ccc(C(=O)Nc2ccc3ncnc(N4CCCC4)c3c2)s1	i	-17.5%	i	3.6%	1.9%
N#Cc1cccnc1-c1ccc(C(=O)N2CCC(NC(=O)c3ccccn3)CC2)cc1	.	-21.9%	i	?	.
O=C(CC(c1cccc2c1OCO2)c1c[nH]c2ccccc12)NCc1ccccc1 (stereo unspecified)	i	?	i	?	-19.6%
SMILES	Luciferase inh	NIH3T3 tox	GPT2 inh	HEK293 tox	NPR1 antag
O=c1n(-c2ccncc2)nc2n1CCN(Cc1cccc3ccccc13)C2	i	?	?	44.7µM*	?
Cc1ccc([S+](=O)([O-])N2CCN(Cc3ccccc3-c3ccc(C)c(Cl)c3)CC2)cc1	.	?	i	?	.
Cc1cc(Cl)ccc1OCC(=O)N1CCC(c2n[nH]c(=O)n2-c2ccccc2)CC1	i	39.8µM*	i	?	7.9%
Cc1noc(C)c1[S+](=O)([O-])N1CCC(C(=O)C2CCC(N3Cc4cccn4C3=O)CC2)CC1 (stereo unspecified)	.	-13.5%	-1.4%	0.7%	.
COc1cccc(-c2ccc(CN3CCCC(N[S+](=O)([O-])c4cccs4)C3)cc2)c1 (stereo unspecified)	.	31.6µM*	-10.6%	12.6µM*	.
COc1ccc(C(=O)N[C@@H]2CN(Cc3ccccc3)C[C@H]2CN(C)C)cn1	.	31.6µM*	-5.3%	?	.
Cc1cc(N2CCN(Cc3ccccc3)CC(O)C2)nc(N)n1 (stereo unspecified)	i	-17.4%	1.5%	-20.4%	1.3%
Cc1nnn2c(C(=O)NCc3ccc(Cl)cc3)cccc12	i	35.5µM*	i	79.4µM*	0.0%[70.6 µM]
Cc1noc(C)c1-c1cc2c(cc(C)n2CCN(C)C)c(Nc2ccn(C)n2)n1	i	?	-6.2%[88.5 µM]	89.1µM*	-2.0%[70.6 µM]
CC(C)(C)c1ccc(C(=O)Nc2nc3c(s2)C[C@@H]2[C@](C)(CO)[C@H](O)CC[C@@]2(C)[C@@H]3CC(=O)NC2CC2)cc1	44.7µM*	44.7µM*	-2.3%	44.7µM*	3.3%
CC(C)C[C@@H]1N[C@H](C(=O)N2CCC(O)(c3ccccc3)CC2)Cc2cn(C)c3cccc1c23	i	31.6µM*	i	?	-1.3%
N#Cc1ccc(CN2C[C@@H]3C[C@H]2C(=O)N(Cc2ccccc2)c2ccccc2O3)cc1	i	?	-6.0%[88.5 µM]	50.1µM*	?
COc1cccc(CN2CCCCCCNC(=O)CC2c2ccccc2)c1OC (stereo unspecified)	i	39.8µM*	i	44.7µM*	1.4%
Cn1nnnc1C1CCCN(C(=O)COc2ccccc2)C1 (stereo unspecified)	.	-14.0%	i	-4.3%	.
COc1cccc(-c2nc(-c3c(C)noc3C)cc3c2cc(C)n3CCN(C)C)c1OC	i	?	?	?	-11.5%[70.6 µM]
COc1cccc(CNC(=O)c2ccc3nc(-c4ccncc4)oc3c2)c1	.	?	i	?	.
O=C(NC1CCCc2c1[nH]c1ccc(F)cc21)c1n[nH]c2c1CCC2 (stereo unspecified)	i	35.5µM*	-16.0%	35.5µM*	-27.2%
